For 27 molecules, outcome and Potency results are on record in PubChem BioAssay (Tox21).

A short description of test [1]: qHTS assay to test for compound auto fluorescence at 535 nm (green) in HEK293 cells (AID 720680).
Test [2] can be described thus: qHTS assay to test for compound auto fluorescence at 460 nm (blue) in HEK293 cell free culture (AID 720681). Put shortly:
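Test compounds were pinned into cell-free culture medium (DMEM with 10% FBS) and fluorescence was read directly at Ex/Em 405/460 nm. Signals were expressed as fluorescence equivalents of triamterene, with DMSO vehicle as control.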

Test [3] is described as follows: qHTS assay to test for compound auto fluorescence at 535 nm (green) in HEK293 cell free culture (AID 720682). An outline of the steps:
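Green-label autofluorescence (485 nm excitation, 535 nm emission) measured on compound added to cell-free culture medium (DMEM, 10% FBS). Output is expressed relative to fluorescein.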
A general note: Quantitative high-throughput screening tests each substance at several concentrations.

A short description of test [4]: qHTS assay to test for compound auto fluorescence at 590 nm (red) in HEK293 cell free culture (AID 720683). Put shortly: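 Tox21 10K library compounds were pinned into cell-free DMEM with 10% FBS and fluorescence was read at excitation 540 nm. Activity is expressed as Rose Bengal sodium equivalency.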
A short description of test [5]: qHTS assay to test for compound auto fluorescence at 590 nm (red) in HepG2 cell free culture (AID 720684). Put shortly: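 Red fluorescence (540 nm excitation, 590 nm emission) was measured after compound transfer into cell-free MEM supplemented with 10% FBS. Values are equivalencies against Rose Bengal sodium.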
Test [6] in a line: qHTS assay to test for compound auto fluorescence at 460 nm (blue) in HepG2 cell free culture (AID 720685). Put shortly: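 Compound (23 nL) or DMSO pinned into cell-free MEM with 10% FBS; blue fluorescence read at 405/460 nm excitation/emission, expressed as auto-fluorescence equivalency to triamterene.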
Test [7] can be described thus: qHTS assay to test for compound auto fluorescence at 535 nm (green) in HepG2 cell free culture (AID 720686).
Test [8] in a line: qHTS assay to test for compound auto fluorescence at 460 nm (blue) in HepG2 cells (AID 720687). Put shortly:
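Cells (2,000/well in MEM with 10% FBS) attached overnight at 37 C, then were exposed to compound or DMSO for 1 hr at 37 C, 5% CO2. Fluorescence read at Ex/Em 405/460 nm, expressed as triamterene-equivalent signal.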

Test [9] deals with Glucocorticoid receptor (Homo sapiens) (UniProt P04150). Put plainly: qHTS assay to identify small molecule agonists of the glucocorticoid receptor (GR) signaling pathway (AID 720691; active = well fitted activation curve with a large enough effect in the signal ratio in the repeat runs, not every such curve was filed as active; the % refers to the signal ratio). Put shortly: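 Reporter read-out: fluorescence intensity following 2 h room-temperature LiveBLAzer B/G FRET substrate loading. Prior step: GR-bla HeLa cells held 4 h, then treated 18 h at 37 C.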
Sequence of Glucocorticoid receptor (Homo sapiens) (P04150 whole entry, looked up): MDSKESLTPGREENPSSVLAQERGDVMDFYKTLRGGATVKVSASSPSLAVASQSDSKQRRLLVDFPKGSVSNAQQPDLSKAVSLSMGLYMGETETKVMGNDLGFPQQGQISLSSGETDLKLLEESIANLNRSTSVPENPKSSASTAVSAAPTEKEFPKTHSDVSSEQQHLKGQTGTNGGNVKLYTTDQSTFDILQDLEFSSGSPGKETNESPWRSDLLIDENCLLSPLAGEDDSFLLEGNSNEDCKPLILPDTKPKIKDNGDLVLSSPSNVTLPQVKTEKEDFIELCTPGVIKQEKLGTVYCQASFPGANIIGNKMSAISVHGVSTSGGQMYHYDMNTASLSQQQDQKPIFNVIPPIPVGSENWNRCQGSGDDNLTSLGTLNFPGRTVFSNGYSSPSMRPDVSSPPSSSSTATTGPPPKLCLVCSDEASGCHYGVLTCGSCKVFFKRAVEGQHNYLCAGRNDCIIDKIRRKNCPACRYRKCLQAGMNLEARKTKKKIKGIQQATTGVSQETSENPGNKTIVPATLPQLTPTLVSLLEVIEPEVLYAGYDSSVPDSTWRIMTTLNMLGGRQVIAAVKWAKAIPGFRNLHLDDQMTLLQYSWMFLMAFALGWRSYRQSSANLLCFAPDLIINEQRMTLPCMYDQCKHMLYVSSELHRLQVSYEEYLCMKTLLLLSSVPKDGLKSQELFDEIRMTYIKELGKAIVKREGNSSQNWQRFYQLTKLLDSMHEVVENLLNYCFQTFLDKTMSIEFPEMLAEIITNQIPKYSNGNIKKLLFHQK

The target is the same in test [10]. The test can be described thus: qHTS assay to identify small molecule antagonists of the glucocorticoid receptor (GR) signaling pathway (AID 720692; active = well fitted inhibition curve with a large enough effect in the signal ratio in the repeat runs, not every such curve was filed as active; the % refers to the signal ratio; also: potency is read from the fitted curve at half-maximal effect). An outline of the steps:
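Dexamethasone (5 nM final) stimulated a stably integrated GRE-beta-lactamase reporter in HeLa cells during 18 h co-incubation with compounds; signal was quantified as fluorescence intensity of B/G FRET substrate after 2 h.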

Results filed as inconclusive are left out. Active and inactive are the calls of the source. Unless noted, calls follow the shape of the dose curve; as a rule, active = well fitted curve in the direction sought with a large enough effect in the repeat runs; inconclusive = weak or mixed curves; inactive = flat fitted curve, though single readings scatter.

`CCCCOCC1CO1` (stereo not drawn): the outcome in [1], in test [3], in [4], in test [5], in [7] and in [9] was inactive. Also, the Potency entry in test [2], in test [6] and in test [8] was “inactive” throughout.
As to `ClC(Cl)=C(Cl)C(Cl)=C(Cl)Cl`, the outcome in test [1], in test [3], in [4], in test [5], in test [7] and in [9] was inactive. Moreover, the Potency result in test [2], in test [6] and in test [8] was “inactive” in each case.
Regarding `OCCOCCO`, the result in [1], in [3], in test [4], in [5], in [7] and in [9] was inactive. For the same molecule, the Potency result in [2], in [6] and in test [8] was “inactive” in each case.
In the case of `CCCCCCCC[N+](C)(CCCCCCCC)CCCCCCCC`, the call in test [1], in test [3], in test [4], in [5] and in [7] was inactive. In addition, the Potency result in test [2], in test [6] and in test [8] was “inactive” in each case.
For `CC(O)CN(CC(C)O)CC(C)O` (stereo not drawn), the outcome in [1], in test [3], in test [4], in test [5], in test [7] and in test [9] was inactive. The Potency entry in test [2], in test [6] and in [8] was “inactive” in each case.
In the case of `Oc1ccc(Cl)cc1Cl`, the result in [1], in [3], in [4], in test [5], in test [7] and in test [9] was inactive. For the same molecule, the Potency entry in [2], in test [6] and in test [8] was “inactive” each time.
In the case of `ClC(Cl)(Cl)c1ccccc1`, the result in [1], in test [3], in test [4], in test [5], in test [7] and in test [9] was inactive. Also, the Potency entry in test [2], in test [6] and in [8] was “inactive” throughout.
As for `CCOC(=O)c1ccccc1N`, the molecule was classed as inactive in [1], in [3], in [4], in test [5], in test [7] and in [9]. For the same molecule, the Potency entry in test [2], in test [6] and in test [8] was “inactive” in each case.
Regarding `Cn1c(-c2ccccc2)cc(-c2ccccc2)[n+]1C`, the molecule was called inactive in test [1], in test [3], in test [4], in test [5], in test [7] and in test [9]. Also, the Potency entry in test [2], in test [6] and in [8] was “inactive” throughout.
As to `Brc1ccc(Br)cc1`, the outcome in [1], in [3], in test [4], in [5], in test [7] and in test [9] was inactive. The Potency result in test [2], in [6] and in [8] was “inactive” each time.
In the case of `CCCCCCCCCC(CC)c1ccc(S(=O)(=O)O)cc1` (stereo not drawn), the molecule was classed as inactive in test [1], in [3], in [4], in test [5], in [7] and in [9]. Moreover, the Potency entry in [2], in [6] and in test [8] was “inactive” in each case.
For the molecule `CC(C)=CC1C(C(=O)OCN2C(=O)C3=C(CCCC3)C2=O)C1(C)C` (stereo not drawn), the call in test [1], in test [3], in test [4], in [5], in test [7] and in [9] was inactive. Besides, the Potency entry in [2], in test [6] and in test [8] was “inactive” each time.
For the molecule `COC(=O)Nc1nc2ccccc2[nH]1`, the molecule was classed as inactive in [1], in [3], in [4], in test [5], in test [7] and in test [9]. The Potency result in [2], in test [6] and in test [8] was “inactive” throughout.
Take `N#Cc1nn(-c2c(Cl)cc(C(F)(F)F)cc2Cl)c(N)c1S(=O)C(F)(F)F` (stereo not drawn): the result in test [1], in test [3], in test [4], in test [5], in test [7] and in test [9] was inactive. Moreover, the Potency result in test [2], in [6] and in test [8] was “inactive” each time.
With `Cc1ccc([N+](=O)[O-])cc1`, the result in test [1], in [3], in [4], in [5], in test [7] and in test [9] was inactive. Moreover, the Potency entry in [2], in [6] and in test [8] was “inactive” in each case.
As for `Cc1ccc(N=CN(C)C=Nc2ccc(C)cc2C)c(C)c1`, the outcome in test [1], in test [3], in test [4], in test [5], in test [7] and in test [9] was inactive. The Potency entry in test [2], in test [6] and in test [8] was “inactive” each time.
For `Clc1cccc(Cl)c1`, the molecule was classed as inactive in test [1], in [3], in test [4], in test [5], in test [7] and in test [9]. The Potency result in test [2], in test [6] and in test [8] was “inactive” in each case.
With `O=[N+]([O-])/N=C1\NCCN1Cc1ccc(Cl)nc1`, the molecule was classed as inactive in test [1], in [3], in [4], in test [5], in test [7] and in test [9]. For the same molecule, the Potency result in [2], in [6] and in [8] was “inactive” each time.
Turning to `COc1ccc(O)c(C(C)(C)C)c1`, the molecule was called inactive in test [1], in test [3], in test [4], in [5], in [7] and in [9]. The Potency result in test [2], in test [6] and in [8] was “inactive” in each case.
On to `O=[N+]([O-])c1ccc(Nc2ccccc2)cc1`, for which the result in test [1], in test [3], in test [4], in test [5], in test [7] and in [9] was inactive. For the same molecule, the Potency result in [2], in test [6] and in test [8] was “inactive” in each case. In addition, the Potency in test [10] was 49.4 µM (active).
As to `Clc1ccc(C(Cl)(Cl)Cl)cc1`, the molecule was called inactive in [1], in test [3], in [4], in [5], in [7] and in test [9]. Besides, the Potency result in test [2], in [6], in test [8] and in test [10] was “inactive” in each case.
Regarding `O=NN1CCOCC1`, the molecule was called inactive in test [1], in [3], in test [4], in test [5], in test [7] and in test [9]. Also, the Potency entry in [2], in [6], in test [8] and in [10] was “inactive” each time.
With `S=c1[nH]c2ccccc2[nH]1`, the molecule was classed as inactive in test [1], in [3], in test [4], in test [5], in test [7] and in test [9]. Moreover, the Potency entry in test [2], in [6] and in [8] was “inactive” throughout.
Take `N#Cc1cccnc1`: the call in [1], in [3], in [4], in [5], in test [7] and in test [9] was inactive. The Potency result in [2], in test [6], in test [8] and in test [10] was “inactive” in each case.
As for `CC1CC(=O)O1` (stereo not drawn), the molecule was called inactive in test [1], in test [3], in test [4], in test [5], in test [7] and in test [9]. For the same molecule, the Potency result in [2], in [6], in [8] and in test [10] was “inactive” each time.
`O=C(O)c1nn(Cc2ccc(Cl)cc2Cl)c2ccccc12`: the outcome in test [1], in test [3], in test [4], in [5], in [7] and in test [9] was inactive. Further, the Potency entry in test [2], in test [6] and in [8] was “inactive” each time.
As for `O=C1CCCO1`, the result in test [1], in test [3], in test [4], in test [5], in [7] and in test [9] was inactive. Moreover, the Potency result in test [2], in [6], in test [8] and in test [10] was “inactive” in each case.
